About 2,100 (3.2%) of roughly 65,000 compounds showed an effect of 50% or more. The median lay at about -52%. The entries come from a sample that favours strong results as a whole.
Each compound was assayed on Plasmodium falciparum (assay: Screen against P. falciparum Asexual Blood Stage (ABS), at 5uM). Conditions: tested at 5 uM.
Format: functional, Dd2

SMILES	INHIBITION [%]
CN(CCO)Cc1cc(Cl)ccc1OCC(O)CN1CCCCCC1 (stereo not given)	81.5
CCn1ccnc1CN1CCCN(C(=O)Cc2ccc(C)cc2)CC1	-118
COc1cccc(Nc2nc(N3CCCC3)nc3c2CNCC3)c1	85.7
Cn1cc(CN2CCC[C@]3(C[C@H](Oc4ccccn4)CO3)C2)cn1	-23.8
C[C@H](N)Cn1nc(-c2cccs2)oc1=O	-106
CNC(=O)[C@@H]1C[C@H]2CN(C(=O)c3ccccn3)C[C@H]2N1C(C)C	-23
Cc1n[nH]c(C)c1CNC(=O)c1cn(CCC2CCCCN2)nn1 (stereo not given)	-24.9
Cc1nc(CN2CCO[C@@H]3CNCC[C@@H]3C2)cs1	-15.7
Cc1ccnc(NC(=O)c2[nH]nc(C(C)C)c2Br)c1	73.7
Cc1cc(CN2C[C@@H]3CCCO[C@@H]3[C@H](NS(C)(=O)=O)C2)no1	-28.3
CCN1CCC2(CCC1=O)CN(c1ccnc(SC)n1)CCN2C (stereo not given)	-44.5
O=C(c1ncccn1)N1C[C@@H]2CN(CC3CC3)CCO[C@@H]2C1	-14.4
CN(C)CCN1CCN(Cc2nccs2)Cc2cccnc21	5.69
Fc1cnc(N2CCO[C@H]3CN(CC4CCCCC4)C[C@H]32)nc1	34.2
CC(Cn1cccn1)NCCS(=O)(=O)c1ccccc1 (stereo not given)	-87.3
CCC(O)CN1CCN(C(=O)Cc2c(C)nc(C)[nH]c2=O)CC1 (stereo not given)	-143
CC(=O)C1(c2ccccc2)CCN(C(=O)C2CNCCO2)CC1 (stereo not given)	-81.4
NCC1(c2cccc(F)c2)CCOCC1	2.49
Cn1ccnc1C(O)(CCNCc1ccc(Cl)o1)C(F)(F)F (stereo not given)	71.1
CC(C)N1CCC2(CCCN(c3nccc(C(F)(F)F)n3)C2)CC1	81.9
CCc1cc(CN(C)C(=O)CN2CC(c3ccccc3)CC2=O)on1 (stereo not given)	-13.6
Cc1ncc(CN2CCN(C(=O)N(C)C)[C@@H]3CS(=O)(=O)C[C@@H]32)cn1	-106
COc1ccccc1CCN(C)Cc1nc(N)nc(N(C)C)n1	69.9
CN1CCOC(CN(C(=O)CN2CCCC2=O)c2nccs2)C1 (stereo not given)	-55.7
O=S1(=O)c2ccccc2OCC2(CCN(CCO)CC2)CN1CC1CC1	76.9
O=C1NC[C@H]2CN(C3CCOCC3)CCN12	-118
O=C1[C@H]2CN(Cc3ccccn3)C[C@H]2CN1c1ccsc1	-16.2

SMILES	INHIBITION [%]
COc1cccc(C2SCC(=O)Nc3n[nH]cc32)c1OC(C)C (stereo not given)	-75.3
Fc1cccnc1O[C@@H]1CN(Cc2ccco2)[C@@H]2CCCO[C@@H]21	-48.2
Cc1c(CNC2CCN(c3ccccc3OC(F)F)C2)cnn1C (stereo not given)	71
Cc1noc(C)c1CN1C(=O)[C@@H]2CC[C@H]1CN(Cc1nccs1)C2	-122
c1cncc(OC[C@]23COC[C@H]2CN(C2CCOCC2)C3)c1	-10.4
CC(C)NC(=O)[C@H]1C[C@@H]2[C@@H](C1)OCCN2Cc1cccnc1	-95.4
Cc1nn(C)c(C)c1CN1CCNCC1	-133.5
CC(C)N1CCO[C@H]2CN(C(=O)Cc3ccsc3)C[C@H]21	-23.1
Cc1nc(CN2CCCC(NCCc3ccccc3Cl)C2)no1 (stereo not given)	82.3
O[C@@]1(CNCCCOc2cccnc2)CCCN2CCCC[C@@H]21	-36.8
O=C1Nc2ccccc2CC12CCN(CCO)C2 (stereo not given)	-93.6
Cc1ncc(CN(Cc2ccccn2)Cc2ccccc2Cl)n1C	91.6
c1ccc(-c2ncc3c(n2)C2(CCN(CC4CC4)C2)COC3)cc1 (stereo not given)	32
CC(C)NC(=O)[C@@H]1C[C@H]2NCC[C@H]2O1	-104
Cc1cccc(CN2CC[C@@H]3[C@@H]2CCN3C(=O)c2cc(C)on2)n1	-95.7
O=C(Cc1ccc(F)c(Br)c1)N1CCN(CCO)CC1	-1.34
O=S1(=O)NCC2(CCNCC2)COc2ccccc21	-55.2
COc1ccc(CC(=O)N2CCN(Cc3ccco3)C[C@@H]2C)cc1	-22.3
CCC(C(=O)N1CCCSCC1)N1CCCC1=O (stereo not given)	-76.1
O=C(C1CC1)N1CCC2(CC1)OCCO2	-77.4
Fc1ccc(CN2CCCC(c3cc4ncccc4[nH]3)C2)cc1 (stereo not given)	82.3
CCc1ncc(C(=O)N2CC[C@H]3CC[C@@H](C2)N3C)cn1	-3.55
Cc1csc(CN2CC[C@H]3C[C@H](c4ccncn4)O[C@@H]3C2)n1	-50.8
CCOc1ccc(Br)cc1C1CCCN1 (stereo not given)	72.9
Cc1nc(CN2CCN(C(=O)COc3c(C)ccc(C)c3C)CC2)no1	-66.3
Cc1ccc(CN2C[C@@H]3[C@@H](C2)OCC(=O)N3Cc2ccncc2)s1	3.28
Cc1cccc(CN2C(=O)C[C@@H]3[C@@H]2CCN3Cc2ccsc2)n1	-13

SMILES	INHIBITION [%]
Cc1ccc(NCCCNC(=O)C2CCCN(Cc3ccco3)C2)nc1 (stereo not given)	70.6
CCS(=O)(=O)NC[C@]12COC[C@H]1CN(Cc1cccnc1OC)C2	-27.6
Cc1noc(C)c1CN1CCO[C@H]2CNC[C@H]21	-38.6
CN(C)[C@@H]1CN(C(=O)COc2cccc(F)c2)C[C@H]1O	-21.2
O=C(c1ccco1)N1CC2(CCNCC2)c2cc(Cl)ccc21	76.1
O=C(NCc1ccccn1)[C@H]1COC[C@H]2CN(C3CCCC3)C[C@H]21	-109
COc1cccc(CC(=O)N2CCCSCC2CN2CCCC2)c1 (stereo not given)	54.7
CCN1C[C@@H]2CN(c3cc(OC)ncn3)CCC[C@]2(C(=O)O)C1	-22
CN1CCc2c(C#N)c(NCCc3ccccc3)n3cnnc3c2C1	70.9
CCN(CC1CN(Cc2nc(C3CC3)no2)CCO1)c1cccnn1 (stereo not given)	73.3
CC(Cn1ccnc1)NCc1csc2c1CCCC2 (stereo not given)	22.3
Cc1ncccc1OCC(=O)N1CCN[C@H]2CS(=O)(=O)C[C@H]21	-151
Cn1cccc1CNCC1CCCn2cc(C(C)(C)C)nc21 (stereo not given)	75.7
CCc1ccc(CN2CC[C@@H]3NC(=O)CC[C@@H]32)o1	11.1
Cc1cc(N(C)CCOc2ccccc2F)nc(N)n1	85.3
CCN1CCC2(CC1)NC(=O)c1cc(Br)ccc1-n1nnnc12	-47.7
COCc1cn(C[C@H]2C[C@@H]3CCN2C[C@@H]3C(=O)N2CCOCC2)nn1	-65.4
Cc1nc(CN2CCO[C@H]3CN(C(=O)Cc4cccs4)C[C@H]32)cs1	-65.8
Cc1nc2sccn2c1CN(CCCN(C)C)Cc1ccco1	86.2
COCCNC(=O)C1(c2ccc(C)c(OC)c2)CCCC1	6.63
Cc1sc2nc(CCN)nc(N3CCC(N4CCCC4)CC3)c2c1C	84.3
CC(Cn1cccn1)NCc1nc(-c2cccs2)no1 (stereo not given)	-230
Cc1ccc(-c2ccc(C3CNCCO3)nc2)cc1 (stereo not given)	83.5
CNC(=O)[C@H]1C[C@@H]2CN(C(=O)c3ccc(C)nc3)C[C@@H]2N1C	-35.1
O=S1(=O)CCC(n2cc(C3=CCN(CCc4ccccc4)CC3)cn2)C1 (stereo not given)	-45.5
COc1cccc(CNCc2ccc(F)cc2Cl)c1O	79.5
CCNc1ccnc(N2Cc3cnc(CC(C)C)nc3C2)n1	74.6

SMILES	INHIBITION [%]
CC(C)c1nn(C)c(Cl)c1CNCC(O)c1cccc(F)c1 (stereo not given)	82.4
O=C1CC[C@H]2[C@@H](CCN2Cc2ccco2)N1	-46.7
COC[C@@H]1CCC[C@]12CN(Cc1cccc(C)n1)CCO2	-26.8
CC(=O)N1CC[C@H]2N(C)CC[C@@]2(C(=O)Nc2cccnc2)CC1	-36
O=C(CC[C@@H]1CCCN2CCCC[C@H]12)NCCc1cc(O)ncn1	-119
OCCN1CC2(CCN(c3ccccc3)C2)C1	62.8
O=C1CCC2(CCCN(C(=O)c3ccco3)CC2)N1 (stereo not given)	40.8
COCCN1CCN(Cc2ccncc2)c2ncccc2C1	6.88
OCCN1CCC(c2cncc(-c3cccc(Cl)c3)n2)CC1	71.1
O=C(N[C@H]1COC[C@@H]1N1CCCC1)c1csc(-c2cccs2)n1	50.8
Cc1cccc(CO[C@@H]2CC[C@H]3[C@H]2OCCN3Cc2nccs2)n1	-43.3
Cc1ncsc1CN1CC[C@H]2C[C@H](c3ccncn3)O[C@@H]2C1	-37.3
Cn1cc(CN2CC[C@@H]3[C@@H]2CCN3C(=O)Cc2cccc(F)c2)cn1	-39.1
CN1CCC(n2cc3nc(N)[nH]cc-3c2=O)CC1	-44.7
CC(c1cn2ncsc2n1)n1cc2[nH]cccc-2c1=O (stereo not given)	-131
O=C(c1ccc(-n2ccnc2)nc1)N1CCN2CCCCC2C1 (stereo not given)	-56.6
N#Cc1cccc(OC23CCCN(CC2)C3)c1 (stereo not given)	-31.3
CCCN1CC[C@@H]2OC[C@H](C(=O)Nc3cccnc3)C[C@@H]2C1	-131
c1cncc(OC[C@]23COC[C@H]2CN(Cc2cccs2)C3)c1	-51.7
CN(CCc1ccccc1)Cc1nc2c(cnn2C)c(=O)[nH]1	-38.8
CC(C)N1CCCC(Cc2nccnc2Cl)C1 (stereo not given)	-59.8
Cc1ccc(C(=O)N2C[C@H](N3CCOCC3)[C@@H]3OCCC[C@@H]32)cn1	-62.2
O=C(c1cnn2c1OCCC2)N1CCC2(CC1)OCCO2	-54.5
O=C1O[C@@H]2CN(Cc3ccsc3)C[C@@H]2N1Cc1ccccn1	-67.9
